Screening results as filed in PubChem BioAssay.
Giardia kill: kills Giardia lamblia; Giardia lamblia trophozoite viability; activity change, % at 7.66 µM, hits read low; 0.15% of 340,000 active; in the data active means activity change below about -80%; inconclusive means between about -30% and that limit;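 further: parasites exposed to compound for two days anaerobically before the ATP read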
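Killing of trophozoites was scored by loss of ATP luminescence after a 48 hrs anaerobic exposure to compounds at 37 deg C, using 100 cells per well.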
RORg inh: blocks mouse ROR gamma transcriptional activity; Potency, µM (titrated, usually from 53.6 µM), most hits filed as inhibitors; AID 2551; P51450; 5.4% of 310,000 active; Drosophila S2 Gal4-RORgamma UAS-luciferase reporter, 20 h; further: nearly all actives have a fitted effect of over 60% in size
Target sequence (P51450 whole entry, looked up, the tested form may be a part): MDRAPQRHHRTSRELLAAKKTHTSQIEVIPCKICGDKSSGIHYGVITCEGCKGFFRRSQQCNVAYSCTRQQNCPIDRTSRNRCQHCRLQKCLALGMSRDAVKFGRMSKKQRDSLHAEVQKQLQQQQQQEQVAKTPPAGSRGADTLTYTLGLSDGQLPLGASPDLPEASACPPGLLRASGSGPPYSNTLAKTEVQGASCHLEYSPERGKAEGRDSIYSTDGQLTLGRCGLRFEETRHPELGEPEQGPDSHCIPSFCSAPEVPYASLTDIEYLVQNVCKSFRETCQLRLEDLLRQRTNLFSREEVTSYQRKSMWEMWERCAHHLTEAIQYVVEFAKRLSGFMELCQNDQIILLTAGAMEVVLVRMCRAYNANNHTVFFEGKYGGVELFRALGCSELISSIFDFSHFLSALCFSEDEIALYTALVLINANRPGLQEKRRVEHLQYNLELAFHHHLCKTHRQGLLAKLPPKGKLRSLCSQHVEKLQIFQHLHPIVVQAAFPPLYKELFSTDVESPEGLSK
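Compounds are pin-transferred onto Drosophila Schneider cells expressing a copper-inducible Gal4–ROR gamma transactivation domain fusion. After 1 hr, copper sulfate is added to 700 uM final; luciferase is read 20 hr later.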
Integrin act MD: activates integrin-mediated alleviation for muscular dystrophy | Potency, µM (doses to about 38.3 µM), hits mostly activators | alpha7betagal myoblasts, beta-gal FDG fluorescence, 48 h | AID 624291 | 0.064% of 350,000 active; further: nearly all actives have a fitted effect of over 60% in size
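alpha7betagal+/- myoblasts (passage 13, 250/well) treated 48 h at 37C with compounds at 1:260 dilution of DMSO stock. Lysed, then beta-galactosidase activity read as FDG fluorescence (ex 480/em 540) after 30 min, with pre-read for autofluorescence.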
ERG Ets-DNA blk: blocks human ERG Ets domain binding to DNA; Potency, µM (top dose mostly 76.9 µM), actives largely listed as inhibitors; AID 624246; 0.028% of 370,000 active; fluorescence polarization, His-ERG Ets domain / labelled DNA; P11308; active means well fitted inhibition curve with a large enough effect in the polarisation, with a control signal flat; inconclusive means small, poorly fitted or top-dose-only effect, or effect the other way, or a change in a side signal; inactive means no such curve, though single readings can be large or run the other way; the % refers to the polarisation;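 further: polarization taken with two DNA probes labelled with fluorescein and Texas red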
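His-tagged ERG Ets domain (1 uM in the protein solution; 300mM KCl, 50mM Tris-HCl, 1mM EDTA, 1mM DTT, pH 7.5) received compound, then a probe mix of 5 nM fluorescein-DNA and 100nM Texas-615-DNA. Fluorescence polarization was read for both dyes.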
Gal4-VP16 FLuc: counter-screen for ROR gamma inhibitors: Gal4-VP16 reporter; Potency, µM (top dose mostly 53.6 µM), most hits filed as inhibitors; 3.5% of 310,000 active; Drosophila S2 Gal4-VP16 UAS-luciferase, luminescence, 20 h;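 further: Gal4-VP16 expression switched on by copper sulfate through the metallothionein promoter; nearly all actives have a fitted effect of over 50% in size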
Hits are given with their value; ! = not active in a repeat; [ ] = another dose, or the depositor's remark. Many of the other results were omitted from the sample, so hits are more common in it than they were. Unless noted, the call rests on the fitted dose curve; in most records, active means well fitted curve in the direction sought with a large enough effect; inconclusive means small, poorly fitted or top-dose-only effect, or another doubt; inactive means no such curve, though single readings can be large; an effect the other way counts as inactive or inconclusive.

`CO/C1=C\C(C)=C\[C@@H](C)[C@@H](O)[C@@H](C)C/C(C)=C/C=C/[C@H](OC)[C@@H]([C@@H](C)[C@@H](O)[C@H](C)[C@@]2(O)C[C@@H](O)[C@H](C)C(C(C)C)O2)OC1=O` (some centres not stated) gave RORg inh 6.31µM and Gal4-VP16 FLuc 7.08µM.
`C[C@@]12CCC(=O)C[C@@H]1CC[C@@H]1[C@@H]2CC[C@]2(C)C(=O)CC[C@@H]12` gave RORg inh inactive and Gal4-VP16 FLuc inactive.
Screening O=[N+]([O-])c1cc(-c2ccc([As](=O)(O)O)cc2)ccc1[As](=O)(O)O returned RORg inh inactive and Gal4-VP16 FLuc inactive.
COC(=O)[C@@H]1C[C@H]1[C@@H](NP(=O)(c1ccccc1)c1ccccc1)c1ccccc1 was read as Giardia kill inactive, RORg inh 10µM, Integrin act MD inactive, ERG Ets-DNA blk inactive and Gal4-VP16 FLuc inconclusive.
For CC1=CC(=O)c2c(O)cccc2C1=O the results were RORg inh 14.1µM and Gal4-VP16 FLuc 12.6µM.
Screening O=[N+]([O-])c1cc([As](=O)(O)c2ccc(O)c([N+](=O)[O-])c2)ccc1O returned Giardia kill -83.4, RORg inh inactive, Integrin act MD inactive, ERG Ets-DNA blk inactive and Gal4-VP16 FLuc inactive.
NCCCP(=O)(O)CC1CCCCC1 was read as RORg inh inactive and Gal4-VP16 FLuc inactive.
For Cc1cccc(C)c1NC1=NCCCS1 the results were Giardia kill inactive, RORg inh 10µM!, ERG Ets-DNA blk inactive and Gal4-VP16 FLuc inactive.
`O=[N+]([O-])c1ccc(N2CCCCC2)c2ncccc12` gave Giardia kill inactive, RORg inh inactive, Integrin act MD inactive, ERG Ets-DNA blk inactive and Gal4-VP16 FLuc inactive.
Screening CCOC(=O)c1cccc(NC2c3ccccc3C(=O)N2Cc2ccco2)c1 (configuration not stated) returned Giardia kill inactive, RORg inh inconclusive, Integrin act MD inactive, ERG Ets-DNA blk inactive and Gal4-VP16 FLuc 12.6µM.
O=C1CC2OCC=C3CN4CC[C@]56c7ccccc7N1C5C2[C@H]3C[C@H]46 (some centres not stated) was read as RORg inh inactive[10 µM] and Gal4-VP16 FLuc inactive.
`CCC(C)n1c(O)c(/C=N/Nc2ccccc2)c(=O)[nH]c1=S` (configuration not stated) gave Giardia kill inactive, RORg inh 14.1µM, Integrin act MD inactive, ERG Ets-DNA blk inactive and Gal4-VP16 FLuc 6.31µM.
Screening CN(C)C(=S)SSC(=S)N(C)C returned Giardia kill -85.4, RORg inh 0.112µM, ERG Ets-DNA blk inactive and Gal4-VP16 FLuc 1µM!.
Screening c1ccc2cc3c(cc2c1)-c1cccc2cccc-3c12 returned RORg inh inactive and Gal4-VP16 FLuc inactive.
O=[N+]([O-])c1cccc2c([As](=O)(O)O)cccc12 was read as Giardia kill -93.6, RORg inh inactive, Integrin act MD inactive, ERG Ets-DNA blk inactive and Gal4-VP16 FLuc inactive.
Screening COc1cc2c(cc1OC)-c1c(OC)c(OC)c(OC)c3ccnc(c13)C2=O returned Giardia kill -82.9, RORg inh inactive, Integrin act MD inactive, ERG Ets-DNA blk inactive and Gal4-VP16 FLuc inactive.
CCC(C)n1c(O)c(/C=N/NC(=O)c2ccncc2)c(=O)[nH]c1=S (configuration not stated) was read as Giardia kill inactive, RORg inh inconclusive, Integrin act MD inactive and Gal4-VP16 FLuc inconclusive.
CN(C)C(=S)SC(=S)N(C)C was read as RORg inh 6.31µM and Gal4-VP16 FLuc inconclusive.
For COC(=O)[C@@]1(O)C[C@@H]2O[C@@]1(C)n1c3ccccc3c3c4c(c5c6ccccc6n2c5c31)C(=O)NC4 the results were RORg inh inactive and Gal4-VP16 FLuc inconclusive.
`COC(=O)[C@H]1C[C@@H]1[C@H](NP(=O)(c1ccccc1)c1ccccc1)c1ccccc1` gave Giardia kill inactive, RORg inh inactive, Integrin act MD inactive, ERG Ets-DNA blk inactive and Gal4-VP16 FLuc inactive.
For CCC(C)n1c(O)c(C=NCCN2CCOCC2)c(=O)[nH]c1=S (configuration not stated) the results were Giardia kill inconclusive, RORg inh inactive, Integrin act MD inactive, ERG Ets-DNA blk inactive and Gal4-VP16 FLuc inactive.
